Bioassay records deposited in PubChem by National Center for Advancing Translational Sciences (NCATS).
Hits are enriched below; roughly 9.3% of the tested compounds scored in any of these assays.
HCMV antiviral = blocks human cytomegalovirus replication | HFF cells, HCMV-luciferase reporter, 72 h; stronger effect = lower value | activity change, negative = inhibition, % at 57.5 µM | 410,000 tested, 4.5% active; in the data active means activity change below about -60%; inconclusive means no clear call, values can overlap the other calls; inactive means above about -39%
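After 16 h attachment at 37C, HFF cells received test compound and HCMV-luciferase (1 PFU/cell); reporter luminescence read 72 h later, data normalized against buffer-only and known inhibitor Salinomycin.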
Vaccinia Venus = inhibitors of vaccinia virus (Venus reporter). 330,000 tested, 0.46% active. Vaccinia virus Venus reporter expression, fluorescence. AID 720580. Potency, µM (highest dose often 36.5 µM), usual class: inhibitors; calls by dose curve; tested in A549 cells; further: nearly all actives have a fitted effect of over 30% in size
Sm TGR block = blocks Schistosoma mansoni thioredoxin glutathione reductase. Q962Y6. purified TGR, DTNB reduction, TNB absorbance 405 nm. Potency, µM (titrated, usually from 114 µM), hits mostly inhibitors. 360,000 tested, 3% active; further: nearly all actives have a fitted effect of over 60% in size
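First, TGR (20 nM dispensed) and NADPH were mixed with compound. Second, a 15 min room-temperature incubation followed. Third, further NADPH and then DTNB were added to start the reaction. Finally, TNB absorbance was monitored kinetically.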
FMDV inh = blocks foot and mouth disease virus. 410,000 tested, 1.2% active. FMDV antiviral cell-based qHTS. Potency, µM (highest dose often 57.9 µM), actives largely listed as inhibitors; calls by dose curve; tested in HEK293T cells; further: read-out not given here; nearly all actives have a fitted effect of over 45% in size
HCV inh = HCV inhibition | Potency, µM (highest dose often 41.8 µM), hits mostly inhibitors | Huh7.5.1 HCVcc-Cre infection, luciferase reporter, 44 h | AID 651820 | 340,000 tested, 3.4% active
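Luciferase read-out (15 sec integration) after a 15 min room-temperature substrate step quantifies HCVcc-Cre infection. Cells, 1,000 per well, had compound added 4 h post-plating, then virus at ~0.5 moi, and were cultured 44 h.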
Vaccinia mCherry = vaccinia inhibition (mCherry reporter). Vaccinia virus mCherry reporter infection, fluorescence. Potency, µM (top dose mostly 36.5 µM), actives largely listed as inhibitors. 310,000 tested, 0.63% active; calls by dose curve; tested in A549 cells; further: nearly all actives have a fitted effect of over 35% in size
Large screens that a line does not name were inactive. Unless noted, the call rests on the fitted dose curve; in most records, active means well fitted curve in the direction sought with a large enough effect; inconclusive means small, poorly fitted or top-dose-only effect, or another doubt; inactive means no such curve, though single readings can be large; an effect the other way counts as inactive or inconclusive.

CN(C)S(=O)(=O)c1cccc(NC(=O)C2Cc3ccccc3CN2C(=O)c2ccco2)c1 (stereo unspecified)	Sm TGR block 17.8µM
COc1cc(C2CC(=O)c3c([nH]c(C(=O)OCc4ccc(C)cc4)c3C)C2)cc(OC)c1OC (stereo unspecified)	FMDV inh 14µM, Vaccinia mCherry inconclusive (no result: HCV inh)
C#CCOCCOCCOCCNc1nc(N2CCN(C(=O)[C@H](CCCCN)n3cc(CCCC)nn3)CC2)nc(N2CCN(C(=O)[C@H](Cc3ccc(O)cc3)n3cc(CCO)nn3)CC2)n1	Sm TGR block 35.5µM, HCV inh inconclusive (no result: HCMV antiviral)
C#CCOCCOCCOCCNc1nc(N2CCN(C(=O)[C@H](CCC(=O)O)n3cc(C(N)Cc4ccc(O)cc4)nn3)CC2)nc(N2CCN(C(=O)[C@H](CCCCN)n3cc(C(N)[C@H](C)CC)nn3)CC2)n1 (stereo partly specified)	Sm TGR block 31.6µM (no result: HCMV antiviral, Vaccinia Venus, FMDV inh, HCV inh, Vaccinia mCherry)
Nc1c(C(=O)NCCC2=CCCCC2)sc2ccc(S(=O)(=O)N3CCCCC3)cc12	none (no result: Vaccinia Venus, Vaccinia mCherry)
CCCS(=O)(=O)c1csc(C(=O)OC)c1N	none
COc1ccc(S(=O)(=O)N2CCC(O)(c3ccc(Cl)cc3)CC2)cc1	Vaccinia Venus inconclusive, FMDV inh inconclusive
C#CCOCCOCCOCCNc1nc(N2CCN(C(=O)[C@H]([C@@H](C)CC)n3cc([C@@H](N)CC(C)C)nn3)CC2)nc(N2CCN(C(=O)[C@H]([C@@H](C)CC)n3cc([C@@H](N)CC(C)C)nn3)CC2)n1	Sm TGR block 28.2µM
O=C(Cc1ccsc1)NNC(=O)c1ccccc1O	HCMV antiviral -61.4, HCV inh inconclusive, Vaccinia mCherry inconclusive
CCC1(CC)NC(=O)N(CC(=O)OCC(=O)Nc2ccccc2OC(F)F)C1=O	none (no result: Vaccinia Venus, Vaccinia mCherry)
O=C(CC1SC(=Nc2ccccc2)N(CCCO)C1=O)Nc1ccc(Cl)cc1 (stereo unspecified)	Vaccinia Venus inconclusive, FMDV inh 14µM (no result: HCMV antiviral, Vaccinia mCherry)
COc1ccc(N(C(=O)c2snc(C(N)=O)c2N)C(C(=O)NC2CCCCC2)c2ccc(C)o2)cc1 (stereo unspecified)	HCMV antiviral -70, HCV inh inconclusive
CC(=O)Nc1ccc(NC(=O)C(C)OC(=O)CNS(=O)(=O)c2ccc(Br)cc2Cl)cc1 (stereo unspecified)	none
O=C(CNC(=O)c1ccc(S(=O)(=O)N2CCCC2)cc1)N/N=C/c1ccccc1Cl	HCMV antiviral -62.9, FMDV inh inconclusive, HCV inh inconclusive
Nc1nc(N)c(-c2cccc(C(F)(F)F)c2)c(Cc2cccc(C(F)(F)F)c2)n1	HCMV antiviral -75.4, Vaccinia Venus 3.98µM, HCV inh inconclusive, Vaccinia mCherry 4.47µM (no result: Sm TGR block)
COc1ccc(C(=O)NC(=O)COC(=O)C2CC2C)cc1 (stereo unspecified)	none (no result: Sm TGR block)
O=S(=O)(c1ccccc1F)N1CCC(Oc2ccc(-n3cnnn3)cc2)CC1	HCMV antiviral -62, Vaccinia Venus inconclusive
N#Cc1c(N)sc2c1CCCCCC2	none
COc1ccc(NS(=O)(=O)c2ccc3oc(=O)c4[nH]c(=O)c(=O)n(C)c4c3c2)cc1	Sm TGR block 50µM (no result: Vaccinia Venus, Vaccinia mCherry)
O=C(CSc1cccc(C(F)(F)F)c1)NCc1ccccc1	HCMV antiviral -73
COc1ccc(N2CCN(C(=O)CSc3nnc4n3C(C)(C)Cc3ccccc3-4)CC2)cc1	HCMV antiviral -64, FMDV inh 20µM, HCV inh inconclusive (no result: Vaccinia Venus, Vaccinia mCherry)
Cc1cc(Cl)ccc1NC(=S)NCc1ccco1	HCMV antiviral -61
CCOC(=O)CSc1nc2c(sc(=S)n2-c2ccccc2OC)c(=O)n1-c1ccccc1OC	HCV inh inconclusive
CCOCCCNC(=S)Nc1ccc(Br)cc1Cl	Sm TGR block inconclusive
O=C(C1CC1)N(Cc1ccco1)c1nc(-c2ccccc2)cs1	Sm TGR block 32µM, HCV inh inconclusive (no result: Vaccinia Venus, Vaccinia mCherry)
O=C(C[n+]1cn(C(F)F)c2ccccc21)c1ccc(Br)cc1	Sm TGR block 4µM
CCOC(=O)c1cnc(-n2nc(C)cc2C)nc1NC1CCCC1	HCMV antiviral -107.7, FMDV inh inconclusive, HCV inh 1.12µM
CN(c1ccccc1)c1ccc(/C=C(\CCC(=O)O)c2nc3ccccc3s2)cc1[N+](=O)[O-]	none
CCOC(=O)N1CCN(c2nc(-c3ccco3)cc(C(F)(F)F)n2)CC1	HCMV antiviral -62, FMDV inh inconclusive, HCV inh inconclusive
S=C(NCC1CCCO1)Nc1cccc2ccccc12 (stereo unspecified)	none
COc1ccc(OCCC(=O)OCC(=O)NCc2ccccc2OC)cc1	none
COc1ccc(NC(=O)c2cc3c(=O)[nH]c4ccccc4c3n2C)cc1Cl	none (no result: HCV inh)
CN(C)S(=O)(=O)c1cccc(NC(=O)CNCC2CCCCC2)c1	HCV inh inconclusive (no result: Vaccinia Venus, Vaccinia mCherry)
COc1ccc(N/C=C(\[N+](=O)[O-])S(=O)(=O)c2ccccc2)cc1	Sm TGR block inconclusive
O=C(c1ccco1)N1CCN(C(=O)c2ccc(Cn3cc(Br)cn3)o2)CC1	Sm TGR block 40µM
O=C1NC[C@H](CC2CCCCC2)N(CCc2cccc(F)c2)C1=O	none
COC(=O)C1=C(C)N(c2ccc(Cl)c(Cl)c2)C(=O)C1	Sm TGR block inconclusive, FMDV inh inconclusive, HCV inh inconclusive (no result: Vaccinia Venus, Vaccinia mCherry)
CCCCc1c(-c2ccccc2OC)ncn1Cc1cccc(-c2ccccc2)c1	HCMV antiviral inconclusive, Vaccinia Venus inconclusive, FMDV inh inconclusive (no result: Sm TGR block, HCV inh)
CC(=O)Nc1ccc(C(=O)NCCc2ccccc2)cc1	Sm TGR block 5µM
COc1ccc(-c2nc3cc(C)ccn3c2NCc2ccc3c(c2)OCO3)cc1	none (no result: Vaccinia Venus, Vaccinia mCherry)
CC1CCN(C(=O)c2ccc([N+](=O)[O-])o2)CC1	Sm TGR block inconclusive, HCV inh inconclusive
COc1ccc(-c2csc(N(CCCN3CCOCC3)C(=O)CCl)n2)cc1	none
C#CCNC(=O)C1CCN(c2ccc(S(=O)(=O)N3CCOCC3)cc2Cl)CC1	HCMV antiviral inconclusive, Sm TGR block inconclusive
Cc1nc2n[nH]c(N)c2c2c1CCCC2	none (no result: Vaccinia Venus, Vaccinia mCherry)
O=S(=O)(c1ccc(OC(F)(F)F)cc1)N1CCC(c2nc3ccccc3s2)CC1	none (no result: HCV inh)
COc1ccc(C(=O)NC(=S)Nc2ccc(CN3CCOCC3)cc2)cc1Cl	HCMV antiviral inconclusive, Sm TGR block 14µM, FMDV inh inconclusive (no result: Vaccinia Venus, Vaccinia mCherry)
